# Test results taken from PubChem BioAssay AID504850 (National Center for Advancing Translational Sciences (NCATS), 2011).
# Values joined by “and” are separate entries in the source; they are usually repeats but may differ in a detail not shown here. Equal entries are not always repeated. In all, about 2,300 compounds went through this assay and about 1,200 (52%) were called active. Roughly 34% stayed inconclusive and do not appear here. Calls follow the shape of the dose curve; as a rule, active = well fitted inhibition curve with a large enough effect; inconclusive = small, poorly fitted or top-dose-only effect, or effect the other way; inactive = no such curve, though single readings can be large or run the other way. So high a share suggests a set chosen from earlier hits. Some of the results follow.
# Experiment: Confirmation screen for delayed death inhibitors of the malarial parasite plastid, 48 hour incubation; also: nearly all actives have a fitted effect of over 65% in size
# Conditions: P. falciparum-infected erythrocytes, luciferase growth; series mostly up to 28.7 µM
# Description: The goal of this screen is to discover new antimalarial compounds that act by inhibiting the development of the apicoplast in the malarial parasite Plasmodium falciparum. The biochemical processes that make this organelle essential for erythrocytic stage parasites are not well understood. However, antibiotics, such as azithromycin and tetracycline, which target the apicoplast translational machinery, have a potent antimalarial effect. […] We have developed a cell-based assay that measures parasite growth based on the expression of an integrated copy of a firefly luciferase reporter. To detect small molecules that cause this "delayed death phenotype, erythrocytes infected with the luciferase-expressing parasites were incubated with compounds for either one or two generations, corresponding to 48 and 96 hours, respectively. Compounds that inhibit parasite growth in the second generation, but not the first, should be enriched in antimalarials that target the apicoplast. Growth inhibition is detected by a decrease in luciferase activity. MLPCN Grant: R21 NS059500 Assay Provider: David Fidock and Eric Ekland, Columbia University Keywords: NIH Roadmap, MLPCN, MLI, MLSMR, qHTS, NCGC, qHTS, malaria, luciferase, viability
# Four microliters of culture medium (RPMI 1640 with 0.5% w/v Albumax (GIBCO), 24 mM sodium bicarbonate and 10 ug/mL gentamycin) were dispensed by a Multi-drop Combi into white solid 1536-well plates (Grenier) and 23 nL compound was added by a pin tool. Four microliters of infected erythrocytes (2% hematocrit, 0.1% parasitemia final concentration) in culture medium were dispensed and the plates incubated for 48 hours at 37 C in 5% CO2. Two microliters of luciferase detection reagent was added and luminescence was detected by a ViewLux (PerkinElmer) reader.
# Potency is read from the fitted curve at half-maximal effect.
row,Structure (SMILES),Potency
1,O=C(CCl)Nc1nccs1,5.01 µM (active)
2,COc1ccc(C(=O)N/N=C/C23CC[C@@H](O)CC2(O)CC[C@@H]2[C@@H]3CCC3(C)C(C4=CC(=O)OC4)CCC23O)cc1 (some centres not stated),inactive
3,CN1C2CCC1/C(=C/c1ccccn1)C(=O)/C2=C\c1ccccn1,0.251 µM (active)
4,O=C1NC(=O)N(c2ccccc2)C(=O)/C1=C/C=C/c1ccco1,inactive
5,Fc1ccc(C[n+]2c(-c3ccccc3)cc(-c3ccccc3)cc2-c2ccccc2)cc1,2.82 µM (active)
6,C[n+]1c(-c2ccccc2)cc(-c2ccc(Cl)cc2)cc1-c1ccccc1,2 µM (active)
7,CC[C@H]1CN2CCc3cc(OC)c(OC)cc3[C@@H]2C[C@@H]1C[C@H]1NCCc2cc(OC)c(OC)cc21,0.316 µM (active)
8,Clc1ccccc1CN1CCNCC1,inactive
9,CCCCCCn1c(=O)c(C(=O)Nc2ncccc2O)c(O)c2ccccc21,inactive
10,O=c1oc2ccccc2c(O)c1[C@H]1c2ccc(O)cc2Oc2c1c(=O)oc1ccccc21,inactive
11,O=C1/C(=C/c2ccccc2)C[C@@]2(O)[C@H]3Cc4ccc(O)c5c4[C@@]2(CCN3CC2CC2)C1O5 (some centres not stated),5.01 µM (active)
12,O=[N+]([O-])c1ccc(NC2CCCC2)c2ccncc12,inactive
13,COC(=O)C1=C(c2ccc(F)cc2OCc2ccccc2)C[C@@H]2CC[C@H]1N2C(=O)NCc1ccccc1Br,1.78 µM (active)
14,CCC(C(=O)N1CCC2(CC1)OCCO2)n1c2ccccc2c2nc(=O)cc(C)n21 (configuration not stated),11.2 µM (active)
15,CCn1c(=O)oc2cc(NC(=O)CCl)ccc21,2.24 µM (active)
16,Cc1ccc(C(C)C)c(OCC(=O)N2CCN(Cc3nc4cc([N+](=O)[O-])ccc4n3C)CC2)c1,inactive
17,CCOC(=O)COc1ccc2c(c1)c(C(C)=O)c(C)n2Cc1ccccc1,inactive
18,Cn1c(O)c(C=NC2C(=O)C3(C)CCC2C3(C)C)c(=O)n(C)c1=O (configuration not stated),inactive
19,C[C@@H]1CC[C@H]2[C@@H](C)C(=O)O[C@@H]3OC4(C)CC[C@@H]1C32OO4 (some centres not stated),0.0447 µM (active)
20,C=C1C(O)[C@@H]2O[C@]3(CC[C@H](/C=C/C(C)[C@@H]4CC(C)=CC5(O[C@H](C[C@@](C)(O)C(=O)O)CCC5O)O4)O3)CC[C@H]2O[C@@H]1C(O)CC(C)[C@H]1OC2(CCCCO2)CCC1C (some centres not stated),0.0891 µM (active)
21,Cn1c(=O)oc2cc(NC(=O)CCl)ccc21,0.794 µM (active)

row,Structure (SMILES),Potency
1,O=[N+]([O-])c1cccc2c([As](=O)(O)O)cccc12,3.55 µM (active)
2,CC[C@H]1CN2CCc3cc(OC)c(OC)cc3C2C[C@@H]1C[C@H]1NCCc2cc(OC)c(OC)cc21 (some centres not stated),0.0501 µM (active)
3,CC(C)c1ccc(N2C(=O)NC(=O)/C(=C\C=C\c3ccco3)C2=O)cc1,inactive
4,Cc1cc2ccccn2c1C(C[N+](=O)[O-])c1c(F)cccc1Cl (configuration not stated),12.6 µM (active)
5,COc1cc(C(=O)N/N=C/C23CC[C@@H](O)CC2(O)CC[C@@H]2[C@@H]3CCC3(C)C(C4=CC(=O)OC4)CCC23O)ccc1O (some centres not stated),inactive
6,C[C@@H]1C[C@@H]([C@H](O)CC2CC(=O)NC(=O)C2)C(=O)[C@@H](C)C1,0.891 µM (active)
7,CCCCN=C[C@]12CCC(O)CC1(O)CCC1[C@@H]2CC[C@]2(C)[C@H](C3C=CC(=O)O3)CCC12O (some centres not stated),inactive
8,COC(=O)c1nc(-c2ccc3c(n2)C(=O)C(N)=C(OC)C3=O)c(N)c(-c2ccc(OC)c(OC)c2O)c1C,0.562 µM (active)
9,CC(=O)N1CC(=O)Nc2ccc(Cl)cc2C1c1ccccc1 (configuration not stated),inactive
10,C[C@]12CCC3C(CCC4=CC(O)CC[C@@]43/C=N/O)C1(O)CCC2C1=CC(=O)OC1 (some centres not stated),inactive
11,CCOc1cc2c(cc1OCC)-n1cccc1C(c1ccccc1F)NC2 (configuration not stated),10 µM (active)
12,CC[n+]1c(-c2ccccc2)c2cc(N)ccc2c2ccc(N)cc21,1 µM (active)
13,CC(C)c1oc(=O)cc2c1[C@@H](O)[C@H]1OC(=O)[C@@]3(C)CC[C@@H](O)[C@@]2(C)C13 (some centres not stated),8.91 µM (active)
14,C=C1C(=O)O[C@@H]2C[C@@H](C)[C@@H]3C=CC(=O)[C@@]3(C)[C@@H](OC(=O)CC(=O)O[C@H]3[C@@H]4C(=C)C(=O)O[C@@H]4C[C@@H](C)[C@@H]4C=CC(=O)[C@]43C)[C@H]12,0.398 µM (active)
15,C[C@@H]1CC[C@H]2[C@@H](C)C(=O)O[C@@H]3O[C@@]4(C)CC[C@@H]1[C@]32OO4,0.0794 µM (active)
16,COc1ccc(-c2cc(-c3ccccc3)[n+](C)c(-c3ccccc3)c2)cc1,3.16 µM (active)
17,C[C@H]1C[C@@H](C)C(=O)[C@@H]([C@H](O)CC2CC(=O)NC(=O)C2)C1,0.0794 µM (active)
18,COC(=O)C1=C(c2ccccc2OCc2ccccc2)C[C@@H]2CC[C@H]1N2C(=O)NCCOc1ccc(OC)cc1,12.6 µM (active)
19,Cn1cc([N+](=O)[O-])c(C(=O)Nc2ccc3c(C(F)(F)F)cc(=O)oc3c2)n1,inactive
20,C=C1C(=O)O[C@H]2C[C@@H](C)[C@@H]3C=CC(=O)[C@@]3(C)C[C@H]12,2 µM (active)
21,CN(C)[C@@H]1C(=O)C(C(N)=O)=C(O)[C@@]2(O)C(=O)C3=C(O)c4c(O)cccc4[C@@](C)(O)C3[C@H](O)C12 (some centres not stated),5.01 µM (active)

row,Structure (SMILES),Potency
1,CC(C)CCOP(N)(=O)Oc1ccccc1 (configuration not stated),4.47 µM (active)
2,C=CCn1c(O)c(N=Nc2c(C)n(C)n(-c3ccccc3)c2=O)c(=O)[nH]c1=S,11.2 µM (active)
3,CCN(CC)Cc1cc(Nc2ccnc3cc(Cl)ccc23)ccc1O,79.4 nM (active) and 22.4 nM (active)
4,CC[C@H]1CN2CCc3cc(OC)c(OC)cc3[C@H]2C[C@@H]1C[C@@H]1NCCc2cc(OC)c(OC)cc21,0.562 µM (active)
5,CN1CCc2cc3c(c4c2C1Cc1ccccc1-4)OCO3 (configuration not stated),0.562 µM (active)
6,CN1C[C@H](C(=O)N[C@]2(C)O[C@@]3(O)[C@@H]4CCCN4C(=O)[C@H](Cc4ccccc4)N3C2=O)C[C@@H]2c3cccc4[nH]cc(c34)C[C@H]21,2.82 µM (active)
7,C[n+]1c2cc(N)ccc2cc2ccc(N)cc21,1 µM (active)
8,COc1ccc(Cn2c(N)c(C(=O)NCc3ccco3)c3nc4ccccc4nc32)cc1,3.98 µM (active)
9,C[C@@H]1C[C@@H]2O[C@H]2/C=C\C=C\C(=O)Cc2c(Cl)c(O)cc(O)c2C(=O)O1,7.08 µM (active)
10,CN(C)c1ccc(C(=O)N/N=C/C23CC[C@@H](O)CC2(O)CC[C@@H]2[C@@H]3CCC3(C)C(C4=CC(=O)OC4)CCC23O)cc1 (some centres not stated),12.6 µM (active)
11,C=C1C(=O)O[C@@H]2C[C@@H](C)[C@@H]3C=CC(=O)[C@@]3(C)[C@@H](O)[C@H]12,1.58 µM (active)
12,C=C[C@H]1CN2CC[C@H]1C[C@@H]2[C@@H](O)c1ccnc2ccccc12,0.251 µM (active)
13,CCCNS(=O)(=O)c1ccc(OCC(=O)N2CCN(Cc3ccc4c(c3)OCO4)CC2)c(C)c1,12.6 µM (active)
14,O=C(/C=C/c1cccs1)c1cc(Cl)ccc1OC(=O)N1CCOCC1,14.1 µM (active)
15,CCN1CCN(Cc2nc3ccc([N+](=O)[O-])cc3c(=O)n2-c2ccccc2F)CC1,inactive
16,C[C@@H]1O[C@@H](O[C@H]2C[C@@H](O)[C@]3(CO)[C@@H]4C(CC[C@]3(O)C2)[C@@]2(O)CC[C@H](C3COC(=O)C3)[C@@]2(C)C[C@H]4O)[C@H](O)[C@H](O)[C@H]1O (some centres not stated),inactive
17,CCOP(=O)(OCC)C(O)c1ccc(OC)cc1OC (configuration not stated),inactive
18,Cc1ccc(N2C(=O)NC(=O)/C(=C\C=C\c3ccco3)C2=O)cc1,inactive
19,Oc1ccc(-[n+]2c(-c3ccccc3)cc(-c3ccccc3)cc2-c2ccccc2)cc1,0.708 µM (active)
20,O=C(NC1CC2CCCC(C1)N2)c1ccccc1 (configuration not stated),10 µM (active)
